Read-out in experiment [1]: Human Leukocyte Antigen - DR isotype (HLADR), HLA-DRA (gene 3122)
The experiment in a line: BSK_BE3C_HLADR: BioMAP Diversity Plus: BE3C Assay for Human Leukocyte Antigen - DR isotype (HLADR) Biomarker Activity (AID 2283032). To be noted: primary human bronchial epithelial cells; actives raise or lower the signal. The method in brief: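 Cell-surface HLA-DR ELISA readout at 24 h after dosing in the BE3C primary human lung bronchial epithelial system; gain or loss of signal against DMSO, with parallel sulforhodamine B staining of total protein for overt cytotoxicity.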

Read-out in experiment [2]: Vascular cell adhesion molecule 1 (VCAM1), VCAM1 (gene 7412)
The experiment can be described thus: BSK_4H_VCAM1: BioMAP Diversity Plus: 4H Assay for Vascular cell adhesion molecule 1 (VCAM1) Biomarker Activity (AID 2283033).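 Also: cell-surface VCAM-1 protein measured by ELISA.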 Particulars: primary human endothelial cells (HUVEC); actives raise or lower the signal. The procedure, abridged: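 VCAM-1 ELISA read 24 h after chemical dosing of HUVEC in the BioMAP 4H system, with gain or loss of signal fitted relative to DMSO. Parallel SRB staining (560 nm) checked overt cytotoxicity.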

Read-out in experiment [3]: Interferon-gamma inducible Protein 10 (IP10), CXCL10 (gene 3627)
The experiment can be described thus: BSK_BE3C_IP10: BioMAP Diversity Plus: BE3C Assay for Interferon-gamma inducible Protein 10 (IP10) Biomarker Activity (AID 2283034). Particulars: primary human bronchial epithelial cells; actives raise or lower the signal. The method in brief:
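IP-10 quantified by ELISA in human primary bronchial epithelial cell cultures at 24 hours post-dosing. Gain or loss of signal fitted relative to DMSO; parallel SRB staining assessed overt cytotoxicity.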

Read-out in experiment [4]: Monokine induced gamma interferon (MIG), CXCL9 (gene 4283)
The experiment can be described thus: BSK_BE3C_MIG: BioMAP Diversity Plus: BE3C Assay for Monokine induced gamma interferon (MIG) Biomarker Activity (AID 2283035). To be noted: primary human bronchial epithelial cells; actives raise or lower the signal. The procedure, abridged:
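ELISA quantified MIG after 24 h exposure of primary bronchial epithelial cultures, analysed in both directions relative to DMSO. Cytotoxicity tracked in parallel cultures by sulforhodamine B staining.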

Read-out in experiment [5]: Transforming growth factor beta 1 (TGFb1), TGFB1 (gene 7040)
The experiment can be described thus: BSK_BE3C_TGFb1: BioMAP Diversity Plus: BE3C Assay for Transforming growth factor beta 1 (TGFb1) Biomarker Activity (AID 2283036;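 also: TGF-b1 protein level measured by ELISA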). To be noted: primary human bronchial epithelial cells; actives raise or lower the signal. The procedure, abridged: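 ELISA readout of TGF-b1 from human lung bronchial epithelial primary cells, taken 24 h post-treatment. Gain or loss of signal fitted relative to DMSO baseline, with parallel SRB staining for overt cytotoxicity.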

Read-out in experiment [6]: Plasminogen activator inhibitor-1 (PAI1), SERPINE1 (gene 5054)
The experiment can be described thus: BSK_BE3C_PAI1: BioMAP Diversity Plus: BE3C Assay for Plasminogen activator inhibitor-1 (PAI1) Biomarker Activity (AID 2283037). To be noted: primary human bronchial epithelial cells; actives raise or lower the signal. The method in brief: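 PAI-1 was measured by ELISA in human primary bronchial epithelial cultures 24 h after chemical dosing, with cytotoxicity checked by SRB total-protein staining in parallel cultures. Activity was fitted in both directions relative to DMSO.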

Read-out in experiment [7]: Urokinase-type plasminogen activator receptor (uPAR), PLAUR (gene 5329)
The experiment in a line: BSK_BE3C_uPAR: BioMAP Diversity Plus: BE3C Assay for Urokinase-type plasminogen activator receptor (uPAR) Biomarker Activity (AID 2283039).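 Also: cells exposed to compound for one day before measurement.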 Particulars: primary human bronchial epithelial cells; actives raise or lower the signal. The procedure, abridged:
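uPAR levels were measured by ELISA after 24 h compound treatment of primary human bronchial epithelial cells, fitted in both directions relative to DMSO. Parallel SRB staining served as the cytotoxicity read-out.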

Read-out in experiment [8]: Interleukin-6 (IL6), IL6 (gene 3569)
The experiment in a line: BSK_CASM3C_IL6: BioMAP Diversity Plus: CASM3C Assay for Interleukin-6 (IL6) Biomarker Activity for (AID 2283040). Particulars: primary human coronary artery smooth muscle cells; actives raise or lower the signal.

Read-out in experiment [9]: Tissue plasminogen activator (tPA), PLAT (gene 5327)
The experiment can be described thus: BSK_BE3C_tPA: BioMAP Diversity Plus: BE3C Assay for Tissue plasminogen activator (tPA) Biomarker Activity (AID 2283041).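 Also: tPA level quantified by ELISA one day after compound addition.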 To be noted: primary human bronchial epithelial cells; actives raise or lower the signal. The procedure, abridged:
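tPA measured by ELISA 24 h after dosing human primary bronchial epithelial cells (BE3C system). Changes in either direction were fitted against DMSO. Parallel cultures were stained with SRB to flag overt cytotoxicity.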

Read-out in experiment [10]: Interleukin-8 (IL8), CXCL8 (gene 3576)
The experiment can be described thus: BSK_CASM3C_IL8: BioMAP Diversity Plus: CASM3C Assay for Interleukin-8 (IL8) Biomarker Activity (AID 2283042).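 Also: IL-8 protein level quantified by ELISA.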 To be noted: primary human coronary artery smooth muscle cells; actives raise or lower the signal.

Read-out in experiment [11]: Human Leukocyte Antigen - DR isotype (HLADR), HLA-DRA (gene 3122)
The experiment can be described thus: BSK_CASM3C_HLADR: BioMAP Diversity Plus: CASM3C Assay for Human Leukocyte Antigen - DR isotype (HLADR) Biomarker Activity (AID 2283043).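 Also: cell-surface HLA-DR protein level quantified by ELISA.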 Particulars: primary human coronary artery smooth muscle cells; actives raise or lower the signal.

Read-out in experiment [12]: Macrophage colony-stimulating factor (MCSF), CSF1 (gene 1435)
The experiment in a line: BSK_CASM3C_MCSF: BioMAP Diversity Plus: CASM3C Assay for Macrophage colony-stimulating factor (MCSF) Biomarker Activity (AID 2283044).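 Also: M-CSF protein amount quantified by ELISA after 24 h exposure.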 Particulars: primary human coronary artery smooth muscle cells; actives raise or lower the signal.

Read-out in experiment [13]: Low-density lipoprotein receptor (LDLR), LDLR (gene 3949)
The experiment in a line: BSK_CASM3C_LDLR: BioMAP Diversity Plus: CASM3C Assay for Low-density lipoprotein receptor (LDLR) Biomarker Activity (AID 2283045).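 Also: LDLR protein level on the cell surface quantified by ELISA.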 Particulars: primary human coronary artery smooth muscle cells; actives raise or lower the signal.

Read-out in experiment [14]: Monocyte Chemoattractant Protein-1 (MCP1), CCL2 (gene 6347)
The experiment can be described thus: BSK_CASM3C_MCP1: BioMAP Diversity Plus: CASM3C Assay for Monocyte Chemoattractant Protein-1 (MCP1) Biomarker Activity (AID 2283046).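 Also: MCP-1 level quantified by ELISA 24 h after dosing.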 To be noted: primary human coronary artery smooth muscle cells; actives raise or lower the signal.

The nature of experiment [15]: BSK_CASM3C_Proliferation: Cell Proliferation Assessment in the BioMAP Diversity Plus: CASM3C Assay (AID 2283047).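 Also: sulforhodamine B total protein stain as relative cell number at 560 nm; sub-confluent cells exposed 48 h before staining; fitted both ways against DMSO so gain or loss of cell number.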 To be noted: primary human coronary artery smooth muscle cells.
Read-out in experiment [16]: Monokine induced gamma interferon (MIG), CXCL9 (gene 4283)
The experiment can be described thus: BSK_CASM3C_MIG: BioMAP Diversity Plus: CASM3C Assay for Monokine induced gamma interferon (MIG) Biomarker Activity (AID 2283048).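 Also: MIG protein level measured by ELISA.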 To be noted: primary human coronary artery smooth muscle cells; actives raise or lower the signal.

Read-out in experiment [17]: serum amyloid A (SAA), SAA1 (gene 6288)
The experiment can be described thus: BSK_CASM3C_SAA: BioMAP Diversity Plus: CASM3C Assay for serum amyloid A (SAA) Biomarker Activity (AID 2283049).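 Also: SAA protein level quantified by ELISA.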 Particulars: primary human coronary artery smooth muscle cells; actives raise or lower the signal.

A short description of experiment [18]: BSK_CASM3C_SRB: Viability Assessment in the BioMAP Diversity Plus: CASM3C Assay (AID 2283050). Particulars: primary human coronary artery smooth muscle cells.
Read-out in experiment [19]: Thrombomodulin, THBD (gene 7056)
The experiment in a line: BSK_CASM3C_Thrombomodulin: BioMAP Diversity Plus: CASM3C Assay for Thrombomodulin Biomarker Activity (AID 2283051).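 Also: thrombomodulin protein level measured by ELISA 24 h after dosing.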 To be noted: primary human coronary artery smooth muscle cells; actives raise or lower the signal.

Read-out in experiment [20]: urokinase plasminogen activator (uPA), PLAU (gene 5328)
The experiment in a line: BSK_BE3C_uPA: BioMAP Diversity Plus: BE3C Assay for urokinase plasminogen activator (uPA) Biomarker Activity (AID 2283038).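 Also: uPA protein level quantified by ELISA in cell cultures; uPA read one day after compound addition.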 To be noted: primary human bronchial epithelial cells; actives raise or lower the signal. The method in brief:
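ELISA for uPA on human primary bronchial epithelial cultures 24 h post-treatment, gain or loss against DMSO. Parallel SRB staining (0.1% after 10% TCA fixation, 560 nm) assessed overt cytotoxicity.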

Active and inactive are the calls of the source. The calls were made as follows: active = hit-call score of the fitted dose curve at least 0.9, where 1 is the maximum; inactive = score below 0.9.

The term AC50 denotes the concentration at which the activity in the assay is half-maximal.

As for `NC(=O)NN=Cc1ccc([N+](=O)[O-])o1`, the outcome in [1], in experiment [2], in [3], in experiment [4], in experiment [5] and in [6] was inactive. For the same compound, the outcome in experiment [7], in [8], in experiment [9], in experiment [10], in experiment [11] and in [12] was inactive. Further, the outcome in experiment [13], in experiment [14], in experiment [15], in [16], in experiment [17] and in experiment [18] was inactive. Further, in [19], the result was inactive.
For the compound `O=C(O)[C@H](O)[C@@H](O)C(=O)O`, the outcome in [1], in experiment [2], in [3], in [4], in experiment [5] and in experiment [6] was inactive. Also, the outcome in experiment [20], in experiment [7], in [8], in experiment [9], in [10] and in [11] was inactive. Also, the outcome in [12], in experiment [13], in experiment [14], in experiment [15], in [16] and in experiment [17] was inactive. Besides, the outcome in experiment [18] and in experiment [19] was inactive.
For the compound `CC(C)c1nnc2ccc(-c3ocnc3-c3cc(F)ccc3F)cn12`, the result in [1], in experiment [2], in [3], in experiment [4], in experiment [5] and in experiment [6] was inactive. For the same compound, the result in experiment [7], in experiment [9], in experiment [12], in experiment [14], in experiment [15] and in [16] was inactive. For the same compound, the outcome in experiment [17], in experiment [18] and in [19] was inactive. Besides, the AC50 was 0.552 µM (active) in [8], 0.628 µM (active) in [10], 0.561 µM (active) in [11] and 0.551 µM (active) in [13].
Consider `O=C1CN(N=Cc2ccc([N+](=O)[O-])o2)C(=O)N1`, for which the result in experiment [1], in experiment [2], in experiment [3], in experiment [4], in experiment [5] and in experiment [6] was inactive. In addition, the result in [20], in [7], in [8], in experiment [9], in [10] and in experiment [11] was inactive. For the same compound, the outcome in [12], in [13], in [14], in [15], in experiment [16] and in experiment [17] was inactive. Further, the outcome in experiment [18] and in experiment [19] was inactive.
For the compound `O=S(=O)(O)c1ccc(N=Nc2c(O)ccc3cc(S(=O)(=O)O)ccc23)cc1`, the outcome in experiment [1], in experiment [2], in [3], in [4], in experiment [5] and in experiment [6] was inactive. Also, the result in [7], in [8], in experiment [9], in experiment [10], in experiment [11] and in experiment [12] was inactive. For the same compound, the result in experiment [13], in experiment [14], in [15], in experiment [16], in experiment [17] and in [18] was inactive. Moreover, in experiment [19], the outcome was inactive.
With `CCCCCOC(C)=O`, the outcome in [1], in experiment [2], in [3], in experiment [4], in experiment [5] and in experiment [6] was inactive. In addition, the result in experiment [7], in experiment [8], in experiment [9], in experiment [10], in [11] and in experiment [12] was inactive. Besides, the outcome in [13], in [14], in experiment [15], in [16], in [17] and in experiment [18] was inactive. The result in experiment [19] was inactive.
For the compound `CNC(C)=O`, the result in [1], in experiment [2], in [3], in experiment [4], in experiment [5] and in experiment [6] was inactive. For the same compound, the result in experiment [7], in [8], in experiment [9], in experiment [10], in experiment [11] and in experiment [12] was inactive. The outcome in experiment [13], in experiment [14], in experiment [15], in experiment [16], in experiment [17] and in experiment [18] was inactive. The outcome in experiment [19] was inactive.
